From PubChem BioAssay (EPA / NIEHS)
Where a structure was tested more than once in an assay, its records may differ in their call. Active and inactive are the calls of the source. Rule for the calls: active = hit-call score of the fitted dose curve at least 0.9, where 1 is the maximum; inactive = score below 0.9.

What follows are molecules tested against Signal transducer and activator of transcription 3 (Homo sapiens) (UniProt P40763) (assay: ATG_STAT3_CIS: Attagene CIS-FACTORIAL HepG2 Assay for human Signal Transducer and Activator of Transcription 3 (STAT3) (AID 2282963)). Details: HepG2, Attagene cis-factorial STAT3 reporter transcription; actives raise or lower the signal.
Protocol: ATG_CIS is a cell-based, multiplexed-readout assay that uses HepG2, a human liver cell line, with measurements taken at 24 hours after chemical dosing in a 24-well plate.ATG_STAT3_CIS is one of 52 assay component(s) measured or calculated from the ATG_CIS assay. It is designed to make measurements of mRNA induction, a form of inducible reporter, as detected with fluorescence intensity signals by Reverse transcription polymerase chain reaction (RT-PCR) and Capillary electrophoresis technology.Data from the assay component ATG_STAT3_CIS was analyzed into 1 assay endpoint. This assay endpoint, ATG_STAT3_CIS, was analyzed with bidirectional fitting relative to DMSO as the negative control and baseline of activity. Using a type of inducible reporter, measures of mRNA for gain or loss-of-signal activity can be used to understand the reporter gene at the transcription factor-level as they relate to the gene STAT3. Furthermore, this assay endpoint can be referred to as a primary readout, because this assay has produced multiple assay endpoints where this one serves a reporter gene function. To generalize the intended target to other relatable targets, this assay endpoint is annotated to the dna binding intended target family, where the subfamily is stat protein.
Human liver HepG2 cells are transiently transfected with multiple reporter transcription units (MRTUs) in 6-well plates using FuGene 6 reagent (Roche; 3 ml FuGene/1 mg DNA). The MRTU constructs are regulated by a cis-regulating element (promoter). […] A major difference between the CIS and TRANS system is that in CIS activities of endogenous TFs are measured, whereas the TRANS assay evaluates changes in activities of exogenous, chimeric NR-Gal4 proteins. […] At the end of 24 hour incubation, total RNA was isolated using TriZol reagent (Invitrogen). The isolated RNA is then reverse-transcribed using oligo(dT) primer and Mo-MLV reverse transcriptase (Invitrogen) with DNAse I (Ambion) treatment for 30 min. The one-tenth of the produced cDNA was amplified by PCR using Taq DNA polymerase (Invitrogen) and two reporter sequence-specific primers. The PCR products were fluorescently labeled by primer extension with 6-arboxyfluorescein (6-FAM) 5'-labeled reporter sequence-specific primer (2 min at 95 C, 20 s at 68 C and 10 min at 72 C) and these products were digested with 5U of HpaI (New England Biolabs) for 2h at 37 C. The fragments were purified using Qiaquick PCR columns (Qiagen), analyzed on an ABI 3130xL genetic analyzer (Applied Biosystems) with peak positions identified by using a set of X-rhodamine (ROX)-labeled MapMarker1000 molecular weight standards (BioVentures). The raw capillary electrophoresis data was processed using Attagraph software (Attagene).

Sequence of Signal transducer and activator of transcription 3 (Homo sapiens) (P40763 whole entry, looked up): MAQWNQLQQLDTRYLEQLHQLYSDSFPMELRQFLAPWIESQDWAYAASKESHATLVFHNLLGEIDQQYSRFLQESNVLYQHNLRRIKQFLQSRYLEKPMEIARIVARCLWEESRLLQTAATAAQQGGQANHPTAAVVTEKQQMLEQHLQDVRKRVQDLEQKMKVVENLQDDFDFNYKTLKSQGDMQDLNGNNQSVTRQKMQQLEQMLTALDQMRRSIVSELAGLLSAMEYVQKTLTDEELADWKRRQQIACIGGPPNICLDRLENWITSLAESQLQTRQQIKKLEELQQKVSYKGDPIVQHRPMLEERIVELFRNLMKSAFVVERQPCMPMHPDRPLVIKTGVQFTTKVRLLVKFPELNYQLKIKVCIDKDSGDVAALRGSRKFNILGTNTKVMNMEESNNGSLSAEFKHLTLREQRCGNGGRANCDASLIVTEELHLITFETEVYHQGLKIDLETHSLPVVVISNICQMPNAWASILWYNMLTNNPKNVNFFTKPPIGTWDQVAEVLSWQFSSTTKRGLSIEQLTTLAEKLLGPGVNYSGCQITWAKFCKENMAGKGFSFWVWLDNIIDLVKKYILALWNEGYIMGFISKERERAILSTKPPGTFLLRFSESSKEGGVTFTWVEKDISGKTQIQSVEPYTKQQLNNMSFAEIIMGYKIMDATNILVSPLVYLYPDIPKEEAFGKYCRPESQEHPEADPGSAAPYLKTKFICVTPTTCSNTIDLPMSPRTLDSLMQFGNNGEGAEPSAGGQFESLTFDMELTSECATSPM

Row | SMILES | outcome | AC50
1 | C1CC2OC2CC1C1CO1 (stereo not given) | inactive | 
2 | CCCCCCCCOC(=O)c1ccccc1C(=O)OCCCCCCCC | inactive | 
3 | CCSC(=O)N(CC)C1CCCCC1 | inactive | 
4 | CC#Cc1cc(C)nc(Nc2ccccc2)n1 | inactive | 
5 | O=C(N[C@H]1CN2CCC1CC2)c1cc2ccoc2cn1 | inactive | 
6 | ClC(Cl)=C(c1ccc(Cl)cc1)c1ccc(Cl)cc1 | inactive | 
7 | ClC1=C(Cl)[C@]2(Cl)[C@@H]3[C@@H](Cl)[C@H]4O[C@H]4[C@@H]3C1(Cl)C2(Cl)Cl | inactive | 
8 | COc1ccc(O)c(C(C)(C)C)c1 | inactive | 
9 | Oc1ccc(Cl)cc1Cl | inactive | 
10 | C[C@]12CCC(=O)C=C1CC[C@@H]1[C@@H]2CC[C@]2(C)C(=O)CC[C@@H]12 | inactive | 
11 | CCC(C)(c1ccc(O)cc1)c1ccc(O)cc1 | inactive | 
12 | COS(=O)(=O)OC | inactive | 
13 | Cc1cccc([N+](=O)[O-])c1 | inactive | 
14 | CCOC(=O)C(O)(c1ccc(Cl)cc1)c1ccc(Cl)cc1 | inactive | 
15 | CCOP(=S)(OCC)SCSC(C)(C)C | inactive | 
16 | CC1=C2C[C@H]3[C@@H](CC=C4C[C@@H](O)CC[C@@]43C)[C@@H]2CC[C@]12O[C@@H]1C[C@H](C)CN[C@H]1[C@H]2C | inactive | 
17 | CCC(=O)O[C@H]1CC[C@H]2[C@@H]3CCC4=CC(=O)CC[C@]4(C)[C@H]3CC[C@]12C | inactive | 
18 | ClC1=C(Cl)[C@]2(Cl)[C@@H]3[C@H]4C[C@H]([C@@H]5O[C@H]45)[C@@H]3[C@@]1(Cl)C2(Cl)Cl | inactive | 
19 | CCCCCCCCCc1ccc(O)cc1 | inactive | 168 µM (active)
20 | CCCN(CCC)N=O | inactive | 

Row | SMILES | outcome | AC50
21 | Sc1ccccc1 | inactive | 
22 | Oc1c(Cl)c(Cl)c(Cl)c(Cl)c1Cl | inactive | 
23 | O=C(O)C(F)(F)C(F)(F)C(F)(F)C(F)(F)C(F)(F)F | inactive | 
24 | Cc1ccccc1CO[C@@H]1C[C@@]2(C(C)C)CC[C@]1(C)O2 | inactive | 
25 | Nc1ccc(-c2ccc(N)cc2)cc1 | inactive | 
26 | Clc1ccc(C(Cl)(Cl)Cl)cc1 | inactive | 
27 | O=C(O)C(F)(F)C(F)(F)C(F)(F)C(F)(F)C(F)(F)C(F)(F)C(F)(F)C(F)(F)C(F)(F)F | inactive | 
28 | Clc1ccc(Cl)cc1 | inactive | 
29 | Cc1cc(-c2ccc(N)c(C)c2)ccc1N | inactive | 
30 | Cc1ccc(O)c(C)c1 | inactive | 
31 | CCCCCCCCCC[N+](C)(C)CCCCCCCCCC | inactive | 
32 | CCC(C)(CC)c1cc(NC(=O)c2c(OC)cccc2OC)on1 | inactive | 
33 | Nn1cnnc1 | inactive | 
34 | CC(C)C(=O)OCC(C)(C)C(OC(=O)C(C)C)C(C)C (stereo not given) | inactive | 
35 | c1ccc(-c2ccccc2)cc1 | inactive | 
36 | C[C@]12CCC(=O)C=C1CC[C@@H]1[C@@H]2CC[C@@]2(C)[C@H]1CC[C@]2(C)O | inactive | 
37 | ClC1=C(Cl)[C@]2(Cl)[C@@H]3[C@@H]4C[C@@H]([C@H]5O[C@@H]45)[C@@H]3[C@@]1(Cl)C2(Cl)Cl | inactive | 
38 | CO/C=C(/C(=O)OC)c1ccccc1COc1cccc(C(F)(F)F)n1 | inactive | 
39 | O=C(O)C(F)(F)C(F)(F)C(F)(F)C(F)(F)C(F)(F)C(F)(F)C(F)(F)C(F)(F)F | inactive | 
